# Test results from ChEMBL document CHEMBL3988442, “University of Dundee, Small-Polar-MMV Screening Library” (2021).
# Several values for one entry are separate records, joined by “and”; a condition that tells them apart may be missing. Equal values may be shown once. For some of these results: Entries with a potency or affinity are not part of this list.
# Assays:
# [1] = target: T1, Methionyl-tRNA synthetase, putative (Leishmania donovani (strain BPK282A1)) (UniProt E9BF75); assay: Leishmania donovani Methionine tRNA synthetase (LdMetRS):v7. Dose response assay; type: functional; parameters: conc 80 nM, time 150 minutes
# T1 sequence (whole entry): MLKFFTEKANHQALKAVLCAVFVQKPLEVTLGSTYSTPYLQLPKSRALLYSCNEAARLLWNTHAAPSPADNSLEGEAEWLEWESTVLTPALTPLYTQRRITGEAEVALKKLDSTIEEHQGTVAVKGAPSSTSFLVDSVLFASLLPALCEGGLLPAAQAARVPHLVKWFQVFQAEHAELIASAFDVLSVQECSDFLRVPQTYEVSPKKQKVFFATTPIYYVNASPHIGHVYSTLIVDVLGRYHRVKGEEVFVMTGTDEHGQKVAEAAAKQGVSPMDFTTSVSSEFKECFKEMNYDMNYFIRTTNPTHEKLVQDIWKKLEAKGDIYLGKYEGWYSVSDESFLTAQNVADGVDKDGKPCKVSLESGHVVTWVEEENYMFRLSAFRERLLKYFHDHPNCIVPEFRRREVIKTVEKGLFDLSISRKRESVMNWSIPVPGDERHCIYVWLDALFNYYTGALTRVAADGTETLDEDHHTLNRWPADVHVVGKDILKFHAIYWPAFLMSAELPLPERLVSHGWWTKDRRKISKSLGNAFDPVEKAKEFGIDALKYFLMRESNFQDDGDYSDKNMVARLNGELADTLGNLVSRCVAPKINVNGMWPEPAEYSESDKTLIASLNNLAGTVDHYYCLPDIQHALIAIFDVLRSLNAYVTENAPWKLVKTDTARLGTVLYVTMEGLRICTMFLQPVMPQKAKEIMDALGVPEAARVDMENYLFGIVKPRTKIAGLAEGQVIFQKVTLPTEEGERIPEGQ
# [2] = target: Protein translocase subunit SecA (Escherichia coli (strain K12)) (UniProt P10408); assay: Assay to Identify E. coli SecA ATPase Inhibitors; type: functional; parameters: scale not given: direction of the effect not stated beside the values; conditions: 30 µM
# Chain of Protein translocase subunit SecA (Escherichia coli (strain K12)) (P10408 whole entry): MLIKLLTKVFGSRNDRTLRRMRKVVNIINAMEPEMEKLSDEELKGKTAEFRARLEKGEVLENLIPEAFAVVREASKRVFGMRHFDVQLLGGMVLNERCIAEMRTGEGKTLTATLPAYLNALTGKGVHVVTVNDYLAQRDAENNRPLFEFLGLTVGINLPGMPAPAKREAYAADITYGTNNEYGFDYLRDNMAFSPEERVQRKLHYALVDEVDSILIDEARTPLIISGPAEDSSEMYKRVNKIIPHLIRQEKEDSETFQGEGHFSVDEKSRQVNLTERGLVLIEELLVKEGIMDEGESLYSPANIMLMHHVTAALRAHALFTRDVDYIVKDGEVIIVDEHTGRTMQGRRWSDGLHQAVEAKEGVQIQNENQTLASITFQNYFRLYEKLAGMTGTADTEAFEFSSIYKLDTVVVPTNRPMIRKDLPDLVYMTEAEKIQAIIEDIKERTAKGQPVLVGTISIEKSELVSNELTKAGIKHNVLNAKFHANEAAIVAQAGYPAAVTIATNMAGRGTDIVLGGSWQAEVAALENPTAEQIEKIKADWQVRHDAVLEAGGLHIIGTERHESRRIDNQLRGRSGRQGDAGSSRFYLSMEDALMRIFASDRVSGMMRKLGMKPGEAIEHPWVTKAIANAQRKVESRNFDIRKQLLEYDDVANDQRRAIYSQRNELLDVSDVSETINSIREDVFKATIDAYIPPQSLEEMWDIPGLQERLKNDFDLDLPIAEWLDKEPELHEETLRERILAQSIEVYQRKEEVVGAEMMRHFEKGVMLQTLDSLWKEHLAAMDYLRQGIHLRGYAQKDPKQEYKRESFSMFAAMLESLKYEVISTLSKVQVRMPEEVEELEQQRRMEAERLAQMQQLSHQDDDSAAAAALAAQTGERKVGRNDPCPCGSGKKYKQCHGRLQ
# [3] = target: T2, Ubiquitin-activating enzyme e1, putative (Leishmania donovani (strain BPK282A1)) (UniProt E9BSI1); assay: Leishmania donovani Ubiquitin Activating Enzyme (LdE1); type: functional; parameters: scale not given: direction of the effect not stated beside the values; conditions: 30 µM
# T2 sequence (whole entry): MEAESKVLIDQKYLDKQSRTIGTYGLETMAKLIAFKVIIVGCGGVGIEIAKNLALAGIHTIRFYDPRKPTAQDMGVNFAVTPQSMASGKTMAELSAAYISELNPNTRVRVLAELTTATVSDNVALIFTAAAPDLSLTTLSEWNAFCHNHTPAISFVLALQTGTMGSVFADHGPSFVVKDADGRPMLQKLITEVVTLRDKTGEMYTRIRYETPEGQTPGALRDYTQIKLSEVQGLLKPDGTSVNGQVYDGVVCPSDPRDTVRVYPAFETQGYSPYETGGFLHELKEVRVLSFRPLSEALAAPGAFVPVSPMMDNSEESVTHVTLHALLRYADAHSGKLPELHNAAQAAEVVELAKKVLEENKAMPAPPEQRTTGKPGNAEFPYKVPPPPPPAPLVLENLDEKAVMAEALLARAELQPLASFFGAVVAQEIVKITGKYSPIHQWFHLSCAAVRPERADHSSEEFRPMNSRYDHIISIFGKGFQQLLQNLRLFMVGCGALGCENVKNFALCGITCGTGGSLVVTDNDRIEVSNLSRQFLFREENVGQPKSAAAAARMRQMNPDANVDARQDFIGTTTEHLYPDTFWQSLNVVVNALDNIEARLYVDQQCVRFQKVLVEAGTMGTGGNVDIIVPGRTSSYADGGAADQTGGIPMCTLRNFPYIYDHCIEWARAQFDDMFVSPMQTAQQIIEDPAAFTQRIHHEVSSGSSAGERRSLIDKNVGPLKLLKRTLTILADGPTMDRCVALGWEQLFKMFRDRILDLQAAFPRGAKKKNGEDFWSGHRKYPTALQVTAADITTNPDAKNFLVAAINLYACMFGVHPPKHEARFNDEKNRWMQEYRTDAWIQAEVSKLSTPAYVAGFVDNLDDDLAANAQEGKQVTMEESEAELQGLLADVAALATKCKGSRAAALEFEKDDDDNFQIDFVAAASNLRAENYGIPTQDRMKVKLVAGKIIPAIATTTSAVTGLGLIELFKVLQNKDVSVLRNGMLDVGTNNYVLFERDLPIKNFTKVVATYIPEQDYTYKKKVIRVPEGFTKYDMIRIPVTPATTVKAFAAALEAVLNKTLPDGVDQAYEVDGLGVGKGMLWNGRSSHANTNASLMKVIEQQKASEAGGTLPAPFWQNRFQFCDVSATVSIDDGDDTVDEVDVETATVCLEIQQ
# [4] = target: Sialic acid-binding Ig-like lectin 9 (Homo sapiens) (UniProt Q9Y336); assay: Hs-Siglec9 ALPHAscreen SOP 20170721; parameters: scale not given: direction of the effect not stated beside the values; conditions: 10 µM
# Chain of Sialic acid-binding Ig-like lectin 9 (Homo sapiens) (Q9Y336 whole entry): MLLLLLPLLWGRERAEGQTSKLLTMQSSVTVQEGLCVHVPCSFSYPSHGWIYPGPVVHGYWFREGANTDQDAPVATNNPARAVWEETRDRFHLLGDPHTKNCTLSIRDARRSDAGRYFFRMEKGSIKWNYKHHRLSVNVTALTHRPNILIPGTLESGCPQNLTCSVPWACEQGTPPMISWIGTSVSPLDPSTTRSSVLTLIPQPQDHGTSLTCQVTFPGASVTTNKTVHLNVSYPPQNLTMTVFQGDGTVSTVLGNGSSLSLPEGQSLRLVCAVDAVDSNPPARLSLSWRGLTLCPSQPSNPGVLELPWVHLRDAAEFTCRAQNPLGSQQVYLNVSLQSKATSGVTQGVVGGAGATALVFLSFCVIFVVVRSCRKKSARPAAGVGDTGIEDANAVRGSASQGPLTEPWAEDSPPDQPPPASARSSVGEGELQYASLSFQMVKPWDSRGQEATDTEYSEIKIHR
# Trypanosoma cruzi = assay: Trypanosoma cruzi phosphomannomutase and mannose-1-phosphate guanylyltransferase assay; type: functional; parameters: scale not given: direction of the effect not stated beside the values; conditions: 10 µM
# [5] = target: T3, Arginase-2, mitochondrial (Homo sapiens) (UniProt P78540); assay: in vitro enzyme assay to detect the production of urea directly proportional to the activity of Arginase II; type: functional; parameters: scale not given: in the data most compounds retested in dose-response had high values
# T3 sequence (whole entry): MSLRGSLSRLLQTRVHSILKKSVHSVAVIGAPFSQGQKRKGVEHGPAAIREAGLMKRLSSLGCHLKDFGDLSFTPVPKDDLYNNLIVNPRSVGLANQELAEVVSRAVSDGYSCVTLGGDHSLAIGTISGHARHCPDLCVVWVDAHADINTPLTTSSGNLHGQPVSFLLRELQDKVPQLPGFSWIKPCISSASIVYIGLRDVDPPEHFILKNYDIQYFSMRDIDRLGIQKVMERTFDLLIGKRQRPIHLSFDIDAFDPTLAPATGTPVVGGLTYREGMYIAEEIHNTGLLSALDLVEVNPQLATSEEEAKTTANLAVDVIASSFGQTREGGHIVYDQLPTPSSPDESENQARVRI
# [6] = target: T4, Proteasome subunit beta (Trypanosoma cruzi) (UniProt O96673); assay: Trypanosoma cruzi proteasome chymotrypsin-like activity (TcProtChymo) assay.; type: functional; parameters: scale not given: in the data most compounds retested in dose-response had high values; conditions: 9.37 µM
# T4 sequence (whole entry): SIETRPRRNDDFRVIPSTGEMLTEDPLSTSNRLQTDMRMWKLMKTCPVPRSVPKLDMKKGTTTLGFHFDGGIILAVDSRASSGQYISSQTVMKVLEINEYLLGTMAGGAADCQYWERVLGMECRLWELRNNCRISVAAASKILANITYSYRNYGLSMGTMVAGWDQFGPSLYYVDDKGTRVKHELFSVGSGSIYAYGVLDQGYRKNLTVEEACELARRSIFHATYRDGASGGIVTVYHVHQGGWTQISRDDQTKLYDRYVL
# Homo sapiens = organism: Homo sapiens; assay: To identify inhibition of the IFN signalling (Jak-Stat) pathway via expression of an eGFP reporter gene under the control of an IFN-stimulated response element (ISRE) containing MxA promoter.; type: functional; parameters: scale not given: direction of the effect not stated beside the values; conditions: 30 µM
# [7] = target: T5, Tyrosyl-tRNA synthetase, putative (Trypanosoma cruzi (strain CL Brener)) (UniProt Q4DSP6); assay: Trypanosoma cruzi tyrosyl tRNA synthetase (TcYRS) _High Tyrosine SOP; type: functional; parameters: scale not given: in the data most compounds retested in dose-response had high values; conditions: 30 µM
# T5 sequence (whole entry): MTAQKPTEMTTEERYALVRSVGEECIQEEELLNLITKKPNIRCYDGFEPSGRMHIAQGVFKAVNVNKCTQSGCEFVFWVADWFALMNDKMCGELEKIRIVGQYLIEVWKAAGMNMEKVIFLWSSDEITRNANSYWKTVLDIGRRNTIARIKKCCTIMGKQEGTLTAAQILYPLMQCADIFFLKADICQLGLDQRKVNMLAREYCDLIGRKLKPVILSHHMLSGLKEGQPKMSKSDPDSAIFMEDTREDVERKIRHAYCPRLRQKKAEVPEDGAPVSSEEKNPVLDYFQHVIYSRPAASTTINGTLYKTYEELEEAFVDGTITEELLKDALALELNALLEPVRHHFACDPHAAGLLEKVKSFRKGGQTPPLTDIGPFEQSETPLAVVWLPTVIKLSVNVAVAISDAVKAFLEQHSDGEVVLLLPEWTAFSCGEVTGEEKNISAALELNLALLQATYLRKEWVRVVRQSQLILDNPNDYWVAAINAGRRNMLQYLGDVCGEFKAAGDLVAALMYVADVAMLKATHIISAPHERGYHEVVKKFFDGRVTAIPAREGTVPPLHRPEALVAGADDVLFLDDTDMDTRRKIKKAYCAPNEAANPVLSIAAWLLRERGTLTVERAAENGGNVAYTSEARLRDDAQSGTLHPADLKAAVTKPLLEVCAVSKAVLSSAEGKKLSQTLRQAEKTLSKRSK
# [8] = target: T5, Tyrosyl-tRNA synthetase, putative (Trypanosoma cruzi (strain CL Brener)); assay: Trypanosoma cruzi tyrosyl tRNA synthetase (TcYRS) SOP; type: functional; parameters: scale not given: direction of the effect not stated beside the values; conditions: 30 µM
# [9] = target: Chromo domain-containing protein 1 (Saccharomyces cerevisiae (strain ATCC 204508 / S288c) (Baker's yeast)) (UniProt P32657); assay: ScCHD-1 Enzyme Inhibition Assay; type: functional; parameters: scale not given: in the data most compounds retested in dose-response had high values; conditions: 30 µM
# Chain of Chromo domain-containing protein 1 (Saccharomyces cerevisiae (strain ATCC 204508 / S288c) (Baker's yeast)) (P32657 whole entry, the tested form may be a part): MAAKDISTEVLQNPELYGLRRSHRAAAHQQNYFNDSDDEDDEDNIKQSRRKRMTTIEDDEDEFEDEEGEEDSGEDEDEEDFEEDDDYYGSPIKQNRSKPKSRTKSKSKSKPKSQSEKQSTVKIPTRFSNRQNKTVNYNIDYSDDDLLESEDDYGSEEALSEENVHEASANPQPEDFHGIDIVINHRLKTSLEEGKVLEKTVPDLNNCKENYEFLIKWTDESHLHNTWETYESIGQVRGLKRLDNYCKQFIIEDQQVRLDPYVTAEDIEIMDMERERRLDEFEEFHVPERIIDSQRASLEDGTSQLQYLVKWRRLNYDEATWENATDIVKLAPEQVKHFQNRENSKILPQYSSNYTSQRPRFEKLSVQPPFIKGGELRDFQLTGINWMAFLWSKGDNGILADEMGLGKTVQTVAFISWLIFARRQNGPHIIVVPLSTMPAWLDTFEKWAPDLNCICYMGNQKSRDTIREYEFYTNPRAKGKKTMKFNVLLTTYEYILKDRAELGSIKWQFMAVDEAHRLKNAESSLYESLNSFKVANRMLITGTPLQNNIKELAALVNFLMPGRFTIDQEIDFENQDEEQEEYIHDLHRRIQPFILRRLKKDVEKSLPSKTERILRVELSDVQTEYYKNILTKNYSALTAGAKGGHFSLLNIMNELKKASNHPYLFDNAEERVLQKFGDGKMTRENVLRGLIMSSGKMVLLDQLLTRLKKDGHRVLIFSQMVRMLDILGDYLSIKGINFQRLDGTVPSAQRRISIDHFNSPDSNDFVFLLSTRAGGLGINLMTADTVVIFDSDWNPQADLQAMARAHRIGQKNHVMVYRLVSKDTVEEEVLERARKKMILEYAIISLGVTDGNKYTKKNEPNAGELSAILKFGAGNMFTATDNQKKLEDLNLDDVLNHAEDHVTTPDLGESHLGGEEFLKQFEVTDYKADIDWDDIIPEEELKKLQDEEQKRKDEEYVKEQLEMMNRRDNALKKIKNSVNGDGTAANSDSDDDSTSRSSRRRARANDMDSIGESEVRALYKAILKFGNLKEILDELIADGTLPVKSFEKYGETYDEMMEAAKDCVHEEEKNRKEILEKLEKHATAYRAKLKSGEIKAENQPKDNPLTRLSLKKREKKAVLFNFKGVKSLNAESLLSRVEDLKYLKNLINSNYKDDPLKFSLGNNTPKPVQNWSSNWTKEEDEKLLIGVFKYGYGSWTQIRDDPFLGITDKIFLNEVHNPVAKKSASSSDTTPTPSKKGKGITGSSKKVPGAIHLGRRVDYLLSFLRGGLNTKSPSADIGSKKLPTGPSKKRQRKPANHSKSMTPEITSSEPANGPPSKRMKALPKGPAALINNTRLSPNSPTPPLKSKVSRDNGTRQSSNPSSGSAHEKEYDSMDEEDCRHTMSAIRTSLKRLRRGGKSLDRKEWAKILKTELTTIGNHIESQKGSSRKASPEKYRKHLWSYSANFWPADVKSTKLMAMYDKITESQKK
# [10] = target: AMP-activated protein kinase, AMPK (Homo sapiens) (UniProt P54646+O43741+P54619+Q9UGJ0+Q9Y478+Q13131+Q9UGI9); assay: AMP-dependent Kinase enzyme assay. An in vitro enzyme assay that detects ADP turnover that is directly proportional to AMPK activity. This uses naive AMPK that is activated during the assay with MK-8722; type: functional; parameters: scale not given: direction of the effect not stated beside the values; conditions: 30 µM
# N/A = assay: Trypanosoma cruzi proteasome luciferase counter-screen; type: functional; parameters: scale not given: direction of the effect not stated beside the values; conditions: 9.37 µM
Compound,PXC50 ([1]; MAX_EFFECT 27.99295775),PXC50 ([1]; MAX_EFFECT 39.42992874),Percent Effect [2] [%],Percent Effect [3] [%],Percent Effect [4] [%],Percent Effect (Trypanosoma cruzi) [%],Percent Effect ([5]; 33.3 µM) [%],Percent Effect [6],Percent Effect (Homo sapiens) [%],Percent Effect [7] [%],Percent Effect [8] [%],Percent Effect [9] [%],PXC50 ([1]; MAX_EFFECT 13.59649123),PXC50 ([1]; MAX_EFFECT 23.4375),Percent Effect [10] [%],Percent Effect (N/A),Percent Effect ([5]; 30 µM) [%]
CCC(CO)NC(=O)c1ccc2ccc(N(C)CC3CC3)n2c1 (centres undefined),< 4,< 4,3.49,3.9,0.399,3.56,0.457,15.2%,8.81,12.6,15,-3.69,–,–,–,–,–
N#CC1CCCN(c2nc(-c3ccccc3)nc3c2CCNCC3)C1 (centres undefined),–,–,-2.62,-5.48,0.626,-4.17,2,11.2%,2.12,4.17,3.7,9.39,< 4,< 4,-0.435,–,–
Cc1cc(C(C)C(=O)N2CCCN(Cc3cscn3)CC2)c(C)o1 (centres undefined),–,–,-0.889,21.1,21.4,1.5,-4.98,31.9% and 34.8% and 34.4%,23.1,3.43,17.1,-9.64,–,–,-6.33,4.24% and 9.24%,–
OC(CN(Cc1ccccc1)Cc1ccncc1)c1cccs1 (centres undefined),–,–,3.55,2.7,5.24,4.79,25.1,10.2%,5.3,1.07,6.17,-8.61,–,–,-2.19,–,5.95
Cc1cc(NC(=O)N2CCN(c3nc(C)c(C)s3)CC2)no1,–,–,-4.08,-2.7,-1.24,-4.3,0.833,12.8%,-8.43,5.94,8.54,-0.744,–,–,8.59,–,3.78
Cc1cc(C)n(C2CN(Cc3noc(-c4ccccc4)n3)C2)n1,–,–,-4.45,-7.79,3.24,-6.39,-5.52,14.3%,5.29,3.23,1.24,-0.0991,–,–,3.83,–,5.95
O=C(Cn1nc2c(cc1=O)CCCC2)N[C@@H](C(=O)O)c1ccccc1,–,–,-1.59,9.33,7.75,3.34,0.176,12.2%,14.1,10.6,20.5,-5.57,–,–,0.931,–,8.11
CSCC(=O)N1CCCC1c1noc(C2CC2)n1 (centres undefined),–,–,-5.16,10.7,12.3,4.97,29.2,-1.92%,4.6,0.546,11.1,-16.6,–,–,-6.47,–,4.87
CN(C(=O)Cc1ccc(NC(=O)NC2CCC2)cc1)c1ccccc1,–,–,-9.26,5.26,9.14,4.58,0,41.9% and 43.6% and 48.1%,9.37,4.25,15.6,-19,–,–,-0.53,15.8% and 14.9%,–
